# Laboratory results taken from PubChem BioAssay (EPA / NIEHS).
# Inconclusive results are not listed. Activity calls are given as the source filed them. The calls were made as follows: active = hit-call score of the fitted dose curve at least 0.9, where 1 is the maximum; inconclusive = response in the unintended direction; inactive = score below 0.9.
# Tests used:
# [1] = biological target: human Thromboxane A2 Receptor (TXA2), TBXA2R (gene 6915) (UniProt P21731); experiment: NVS_GPCR_hTXA2: NovaScreen (NVS) G Protein-Coupled Receptor Assay for human Thromboxane A2 Receptor (TXA2) (AID 2283282);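 also: actives reduce bound radioligand signal relative to DMSO baseline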
# human Thromboxane A2 Receptor (TXA2), TBXA2R (gene 6915), sequence (P21731 whole entry, looked up): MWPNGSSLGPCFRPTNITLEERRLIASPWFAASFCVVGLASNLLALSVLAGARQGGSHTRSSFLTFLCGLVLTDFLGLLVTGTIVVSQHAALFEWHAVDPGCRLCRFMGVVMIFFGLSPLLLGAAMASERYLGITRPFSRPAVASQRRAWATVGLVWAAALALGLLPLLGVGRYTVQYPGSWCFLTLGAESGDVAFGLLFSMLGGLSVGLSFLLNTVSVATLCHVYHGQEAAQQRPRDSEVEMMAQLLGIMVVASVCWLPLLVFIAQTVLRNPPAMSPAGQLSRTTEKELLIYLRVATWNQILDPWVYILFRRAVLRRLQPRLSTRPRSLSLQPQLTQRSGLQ
# Outline: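 Cell-free radioligand binding with human platelet-derived receptor; 1 h after dosing, filter-based scintillation counting, loss of signal vs DMSO. Primary screen in duplicate at 25 uM.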
# [2] = biological target: human Neurotensin Receptor (NTS), NTSR1 (gene 4923) (UniProt P30989); experiment: NVS_GPCR_hNTS: NovaScreen (NVS) G Protein-Coupled Receptor Assay for human Neurotensin Receptor (NTS) (AID 2283279)
# human Neurotensin Receptor (NTS), NTSR1 (gene 4923), sequence (P30989 whole entry, looked up): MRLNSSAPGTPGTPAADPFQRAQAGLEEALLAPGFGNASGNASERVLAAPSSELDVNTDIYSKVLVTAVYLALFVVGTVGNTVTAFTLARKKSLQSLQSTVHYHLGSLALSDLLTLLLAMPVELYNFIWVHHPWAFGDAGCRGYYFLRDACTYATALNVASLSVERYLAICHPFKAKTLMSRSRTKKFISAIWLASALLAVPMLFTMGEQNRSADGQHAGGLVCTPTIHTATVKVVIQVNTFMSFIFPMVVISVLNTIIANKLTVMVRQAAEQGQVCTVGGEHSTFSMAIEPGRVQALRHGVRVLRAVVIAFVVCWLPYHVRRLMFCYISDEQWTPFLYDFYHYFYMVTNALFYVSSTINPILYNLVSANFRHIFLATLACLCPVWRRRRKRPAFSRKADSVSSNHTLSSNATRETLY
# Outline: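 Compounds competed with a radiolabelled ligand for binding to CHO-derived human neurotensin receptor; bound signal counted after filtration, 1 h. Screened first at a single concentration of 25 uM in duplicate, then concentration series to 50 uM maximum for actives.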
# [3] = biological target: Muscarinic acetylcholine receptor M2 (Homo sapiens) (UniProt P08172); experiment: NVS_GPCR_hM2: NovaScreen (NVS) G Protein-Coupled Receptor Assay for human Muscarinic, M2 Receptor (AID 2283273)
# Muscarinic acetylcholine receptor M2 (Homo sapiens), sequence (P08172 whole entry, looked up): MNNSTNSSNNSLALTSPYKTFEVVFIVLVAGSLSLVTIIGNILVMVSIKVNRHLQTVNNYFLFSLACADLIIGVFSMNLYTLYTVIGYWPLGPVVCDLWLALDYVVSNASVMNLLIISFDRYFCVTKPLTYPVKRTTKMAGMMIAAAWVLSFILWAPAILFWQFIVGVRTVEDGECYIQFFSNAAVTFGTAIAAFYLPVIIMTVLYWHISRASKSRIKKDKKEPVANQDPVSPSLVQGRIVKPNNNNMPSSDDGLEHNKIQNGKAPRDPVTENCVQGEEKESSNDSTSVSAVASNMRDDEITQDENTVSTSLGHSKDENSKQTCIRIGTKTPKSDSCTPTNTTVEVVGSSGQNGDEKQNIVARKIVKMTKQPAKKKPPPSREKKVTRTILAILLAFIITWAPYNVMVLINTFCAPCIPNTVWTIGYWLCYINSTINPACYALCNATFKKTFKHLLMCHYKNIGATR
# Outline: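 Filter-based radiodetection read bound radioligand 1 h after dosing CHO-derived membrane protein. Single-concentration duplicates (25 uM) first, then concentration-response for actives; signal loss versus DMSO scored.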
# [4] = biological target: human Muscarinic, M4 Receptor, CHRM4 (gene 1132) (UniProt P08173); experiment: NVS_GPCR_hM4: NovaScreen (NVS) G Protein-Coupled Receptor Assay for human Muscarinic, M4 Receptor (AID 2283274)
# human Muscarinic, M4 Receptor, CHRM4 (gene 1132), sequence (P08173 whole entry, looked up): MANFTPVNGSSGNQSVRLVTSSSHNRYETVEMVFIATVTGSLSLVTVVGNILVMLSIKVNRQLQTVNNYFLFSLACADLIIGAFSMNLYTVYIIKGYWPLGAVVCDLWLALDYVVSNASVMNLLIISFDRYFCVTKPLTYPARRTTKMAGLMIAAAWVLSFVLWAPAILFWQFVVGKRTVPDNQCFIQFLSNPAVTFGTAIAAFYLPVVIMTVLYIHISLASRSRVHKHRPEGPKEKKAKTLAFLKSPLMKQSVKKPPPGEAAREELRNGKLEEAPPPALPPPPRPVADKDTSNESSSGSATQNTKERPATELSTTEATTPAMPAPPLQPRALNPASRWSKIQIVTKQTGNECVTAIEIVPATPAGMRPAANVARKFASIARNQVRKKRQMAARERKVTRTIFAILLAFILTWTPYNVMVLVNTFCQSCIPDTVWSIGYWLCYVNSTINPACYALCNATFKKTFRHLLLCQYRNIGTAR
# Outline: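 Filter-based scintillation counting of radioligand bound to CHO-expressed human M4 preparations after 1 h; loss of signal fitted versus DMSO. Initial duplicate testing at 25 uM, concentration-response follow-up for actives.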
# [5] = biological target: Muscarinic acetylcholine receptor M5 (Homo sapiens) (UniProt P08912); experiment: NVS_GPCR_hM5: NovaScreen (NVS) G Protein-Coupled Receptor Assay for human Muscarinic, M5 Receptor (AID 2283275)
# Muscarinic acetylcholine receptor M5 (Homo sapiens), sequence (P08912 whole entry, looked up): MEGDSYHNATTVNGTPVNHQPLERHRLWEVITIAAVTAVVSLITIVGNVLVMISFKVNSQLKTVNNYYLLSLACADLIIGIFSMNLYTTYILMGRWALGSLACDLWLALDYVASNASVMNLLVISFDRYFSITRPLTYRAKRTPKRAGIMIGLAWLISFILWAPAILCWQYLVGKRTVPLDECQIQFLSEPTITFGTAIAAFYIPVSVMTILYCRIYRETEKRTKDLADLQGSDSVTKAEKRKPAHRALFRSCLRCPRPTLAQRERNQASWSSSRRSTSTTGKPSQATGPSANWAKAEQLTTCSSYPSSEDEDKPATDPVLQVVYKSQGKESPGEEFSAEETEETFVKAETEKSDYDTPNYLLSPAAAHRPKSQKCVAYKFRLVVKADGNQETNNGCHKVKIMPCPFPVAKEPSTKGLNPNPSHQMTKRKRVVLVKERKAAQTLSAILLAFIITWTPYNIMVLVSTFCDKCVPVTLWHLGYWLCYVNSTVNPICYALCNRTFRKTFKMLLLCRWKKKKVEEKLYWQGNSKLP
# Outline: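 Chemicals passing a primary duplicate screen at 25 uM were run as singleton concentration series, maximum 50 uM. Displacement of a specific radioligand from CHO-extracted receptor was read by filter scintillation after 1 h, relative to DMSO.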
# [6] = biological target: human Neurokinin, NK2 Receptor, TACR2 (gene 6865) (UniProt P21452); experiment: NVS_GPCR_hNK2: NovaScreen (NVS) G Protein-Coupled Receptor Assay for human Neurokinin, NK2 Receptor (AID 2283278);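 also: actives reduce bound radioligand signal relative to DMSO baseline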
# human Neurokinin, NK2 Receptor, TACR2 (gene 6865), sequence (P21452 whole entry, looked up): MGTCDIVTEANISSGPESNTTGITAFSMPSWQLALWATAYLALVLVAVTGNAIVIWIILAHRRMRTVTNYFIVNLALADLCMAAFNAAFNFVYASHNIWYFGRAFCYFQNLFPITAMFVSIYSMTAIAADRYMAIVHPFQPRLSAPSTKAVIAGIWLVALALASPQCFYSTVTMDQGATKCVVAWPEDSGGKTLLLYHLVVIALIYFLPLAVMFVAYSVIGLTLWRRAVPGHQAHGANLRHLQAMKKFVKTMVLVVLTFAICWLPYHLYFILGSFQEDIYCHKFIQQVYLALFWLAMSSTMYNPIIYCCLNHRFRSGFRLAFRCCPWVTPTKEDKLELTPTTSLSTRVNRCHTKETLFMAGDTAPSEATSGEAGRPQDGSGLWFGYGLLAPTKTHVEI
# Outline: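 Filter-based scintillation counting measured radioligand bound to receptor extracted from CHO cells, 4 hours after compound addition. Chemicals screened first at 25 uM in duplicate, with actives retested in concentration series relative to DMSO.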
# [7] = biological target: human Opioid Receptor Delta 1 (Opiate D1), OPRD1 (gene 4985) (UniProt P41143); experiment: NVS_GPCR_hOpiate_D1: NovaScreen (NVS) G Protein-Coupled Receptor Assay for human Opioid Receptor Delta 1 (Opiate D1) (AID 2283280)
# human Opioid Receptor Delta 1 (Opiate D1), OPRD1 (gene 4985), sequence (P41143 whole entry, looked up): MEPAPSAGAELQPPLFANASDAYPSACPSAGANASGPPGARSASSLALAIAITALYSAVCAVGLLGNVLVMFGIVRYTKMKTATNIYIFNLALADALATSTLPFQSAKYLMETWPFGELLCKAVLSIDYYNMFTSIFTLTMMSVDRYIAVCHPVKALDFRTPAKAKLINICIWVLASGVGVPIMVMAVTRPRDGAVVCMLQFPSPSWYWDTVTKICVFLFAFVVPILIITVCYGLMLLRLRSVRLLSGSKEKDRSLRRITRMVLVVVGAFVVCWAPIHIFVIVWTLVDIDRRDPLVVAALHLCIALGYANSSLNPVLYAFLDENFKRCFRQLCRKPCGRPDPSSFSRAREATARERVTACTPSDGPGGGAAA
# Description: NVS_GPCR_hOpiate_D1 is a biochemical, single-readout assay that uses extracted gene-proteins from CHO in a cell-free assay. Measurements were taken 1 hour after chemical dosing in a 96-well plate.NVS_GPCR_hOpiate_D1 is one of one assay component(s) measured or calculated from the NVS_GPCR_hOpiate_D1 assay. It is designed to make measurements of radioligand binding, a form of binding reporter, as detected with scintillation counting signals by Filter-based radiodetection technology.Data from the assay component NVS_GPCR_hOpiate_D1 was analyzed into 1 assay endpoint. This assay endpoint, NVS_GPCR_hOpiate_D1, was analyzed in the positive analysis fitting direction relative to DMSO as the negative control and baseline of activity. Using a type of binding reporter, loss-of-signal activity can be used to understand changes in the binding as they relate to the gene OPRD1. Furthermore, this assay endpoint can be referred to as a primary readout, because the performed assay has only produced 1 assay endpoint. To generalize the intended target to other relatable targets, this assay endpoint is annotated to the gpcr intended target family, where the subfamily is rhodopsin-like receptor.
# Binding assays used specific radioligands (tritiated, iodinated) with non-radioactive competitive displacement ligands in agonist or antagonist protocols (as indicated) and various reference compounds and inhibitors to titrate specific binding to receptors and transporters. Most enzyme assays (CYPs, kinases, phosphatases, proteases, HDACs) used recombinant protein and specific substrates (fluorescence mostly, some colorimetric and radioactive) and inhibitors, followed by a biochemical separation of substrate and product. All assays for the biochemical HTS were initially run in duplicate at a single concentration (10 uM for CYP450 assays and 25 uM for all others). […] Each assay was run with positive and negative controls, and concurrent controls on every plate. The follow-up (secondary) screen tested active chemical-pairs in concentration series, as well as a few additional assays not tested in the primary screen, some selected negative inactives, and several cases re-run in the concentration series for confirmatory purposes.
# [8] = biological target: human Orphanin, Opioid Related Nociceptin Receptor 1 (ORL1), OPRL1 (gene 4987) (UniProt P41146); experiment: NVS_GPCR_hORL1: NovaScreen (NVS) G Protein-Coupled Receptor Assay for human Orphanin, Opioid Related Nociceptin Receptor 1 (ORL1) (AID 2283283)
# human Orphanin, Opioid Related Nociceptin Receptor 1 (ORL1), OPRL1 (gene 4987), sequence (P41146 whole entry, looked up): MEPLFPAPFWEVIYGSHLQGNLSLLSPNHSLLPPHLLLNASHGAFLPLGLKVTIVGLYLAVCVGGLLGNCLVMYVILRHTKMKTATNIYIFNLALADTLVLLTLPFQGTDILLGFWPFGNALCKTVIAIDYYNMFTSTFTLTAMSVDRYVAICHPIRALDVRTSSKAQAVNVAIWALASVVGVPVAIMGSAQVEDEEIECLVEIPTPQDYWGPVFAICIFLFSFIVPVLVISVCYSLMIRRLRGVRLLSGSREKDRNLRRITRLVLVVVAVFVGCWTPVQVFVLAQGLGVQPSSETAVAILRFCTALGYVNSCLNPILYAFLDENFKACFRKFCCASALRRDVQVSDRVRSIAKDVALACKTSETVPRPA
# Outline: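 Cell-free binding using HEK293-derived receptor protein: radioligand displacement measured by filter scintillation 1 hour after dosing. Primary testing at 25 uM in duplicate, followed by singleton concentration series up to 50 uM; DMSO served as negative control.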
# [9] = biological target: human Neuropeptide Receptor Y1 (NPY1), NPY1R (gene 4886) (UniProt P25929); experiment: NVS_GPCR_hNPY1: NovaScreen (NVS) G Protein-Coupled Receptor Assay for human Neuropeptide Receptor Y1 (NPY1) (AID 2283276)
# human Neuropeptide Receptor Y1 (NPY1), NPY1R (gene 4886), sequence (P25929 whole entry, looked up): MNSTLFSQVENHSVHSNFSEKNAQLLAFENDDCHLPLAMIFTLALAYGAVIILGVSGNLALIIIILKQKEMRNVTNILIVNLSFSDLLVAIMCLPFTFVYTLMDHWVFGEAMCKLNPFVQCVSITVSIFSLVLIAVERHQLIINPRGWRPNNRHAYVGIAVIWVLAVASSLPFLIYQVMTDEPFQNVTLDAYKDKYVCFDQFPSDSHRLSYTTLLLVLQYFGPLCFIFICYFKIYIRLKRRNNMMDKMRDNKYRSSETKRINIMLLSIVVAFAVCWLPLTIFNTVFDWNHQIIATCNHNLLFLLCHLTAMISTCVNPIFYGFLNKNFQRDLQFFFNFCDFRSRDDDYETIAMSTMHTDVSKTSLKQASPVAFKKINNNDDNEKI
# Outline: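 Displacement of specific radioligand from NPY1 receptor of SK-N-MC origin, read by filtration and scintillation after 1 h. Compounds first tested at 25 uM in duplicate, then actives in concentration series; signal loss relative to DMSO.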
# [10] = biological target: Neuropeptide Y receptor type 2 (Homo sapiens) (UniProt P49146); experiment: NVS_GPCR_hNPY2: NovaScreen (NVS) G Protein-Coupled Receptor Assay for human Neuropeptide Receptor Y2 (NPY2) (AID 2283277)
# Neuropeptide Y receptor type 2 (Homo sapiens), sequence (P49146 whole entry, looked up): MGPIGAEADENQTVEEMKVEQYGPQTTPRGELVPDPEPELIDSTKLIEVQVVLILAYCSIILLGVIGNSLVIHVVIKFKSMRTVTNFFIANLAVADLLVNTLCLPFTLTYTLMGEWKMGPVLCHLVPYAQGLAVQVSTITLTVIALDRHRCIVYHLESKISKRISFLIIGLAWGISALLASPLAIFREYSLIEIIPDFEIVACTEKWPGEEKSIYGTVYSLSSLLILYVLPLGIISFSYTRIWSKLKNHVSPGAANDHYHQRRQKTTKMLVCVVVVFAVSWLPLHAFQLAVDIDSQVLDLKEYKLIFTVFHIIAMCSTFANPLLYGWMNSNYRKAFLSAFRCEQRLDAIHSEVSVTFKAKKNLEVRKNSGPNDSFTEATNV
# Outline: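 Chemicals were first tested in duplicate at 25 uM, then actives in singleton concentration series to 50 uM. Tracer binding to SK-N-MC-derived protein measured cell-free after 1 h via filter scintillation; signal loss relative to DMSO.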
structure (smiles),measurement,setting,value
CCCCCCc1ccc(O)cc1O,AC50,[1],5.72 µM (active)
Cc1ccc(C)c(O)c1,AC50,[2],9.84 µM (active)
Nc1ccc(Nc2ccccc2)cc1,AC50,[3],25 µM (active)
same,AC50,[4],16.6 µM (active)
same,outcome,[5],inactive
CC(C)=CCCC(C)=CC=O,outcome,[6],inactive
O=C(O)CC(O)C(=O)O (configuration not stated),outcome,[3],inactive
same,outcome,[7],inactive
same,outcome,[8],inactive
COc1ccc2sc(C(=O)Nc3nnn[nH]3)c(OC(C)C)c2c1,AC50,[1],0.187 µM (active)
CCn1nc(Cc2ccccc2)cc1C1CCN(C[C@H]2C[C@H](N(C)[C@@H](C(=O)O)C(C)C)C[C@@H]2c2cccc(F)c2)CC1,AC50,[6],20.8 µM (active)
Cc1c(-c2cccnc2)c2ccccc2n1CCCCC(=O)O,AC50,[1],5.82 µM (active)
Cn1c(=O)cc(Oc2ccc(F)cc2F)c2cnc(NCC(C)(C)O)nc21,outcome,[6],inactive
CCOC(=O)COc1ccc2c(c1)CC(NCC(O)c1cccc(Cl)c1)CC2 (configuration not stated),AC50,[3],3.68 µM (active)
same,AC50,[4],1.92 µM (active)
same,AC50,[5],3.75 µM (active)
same,AC50,[6],21.7 µM (active)
CCN(C(=O)c1cc(C)cc(OC[C@H](C)Nc2ccncc2)c1)C(C)C,AC50,[3],10.6 µM (active)
same,AC50,[4],11.3 µM (active)
CNS(=O)(=O)c1cc(C(=O)N2CCC(CCN3C4CCC3CC(n3c(C)nc5ccccc53)C4)(c3cccc(F)c3)CC2)c(Cl)cc1F (configuration not stated),AC50,[3],9.16 µM (active)
same,outcome,[5],inactive
same,AC50,[6],1.71 µM (active)
same,outcome,[8],inactive
CC[C@H]1CC[C@H](NCc2cc3c(cc2OC)[C@H]2C[C@H]2C(=O)N3C)[C@H](c2ccccc2)N1,AC50,[3],0.835 µM (active)
same,AC50,[4],2.31 µM (active)
same,AC50,[5],7.73 µM (active)
O=P(OC(CCl)CCl)(OC(CCl)CCl)OC(CCl)CCl,AC50,[6],12.5 µM (active)
same,outcome,[1],inactive
COc1cccc(-c2ccc(/C=C\CN3CCCCCC3)cc2Cl)c1,AC50,[3],0.427 µM (active)
same,AC50,[4],1.22 µM (active)
same,AC50,[5],6.57 µM (active)
same,outcome,[6],inactive
same,AC50,[7],15.5 µM (active)
O=C(OC[C@H]1O[C@@H](OC(=O)c2cc(O)c(O)c(OC(=O)c3cc(O)c(O)c(O)c3)c2)[C@H](OC(=O)c2cc(O)c(O)c(OC(=O)c3cc(O)c(O)c(O)c3)c2)[C@@H](OC(=O)c2cc(O)c(O)c(OC(=O)c3cc(O)c(O)c(O)c3)c2)[C@@H]1OC(=O)c1cc(O)c(O)c(OC(=O)c2cc(O)c(O)c(O)c2)c1)c1cc(O)c(O)c(OC(=O)c2cc(O)c(O)c(O)c2)c1,outcome,[1],inactive
CCCN(C1CCN(C(=O)C2CCNCC2)CC1)[C@@H]1CCc2ccc(OC)cc2C1,AC50,[3],0.00539 µM (active)
same,AC50,[4],0.00683 µM (active)
same,AC50,[5],0.0807 µM (active)
CN(C)c1ccc(N=NS(=O)(=O)O)cc1,outcome,[5],inactive
same,outcome,[9],inactive
same,AC50,[6],0.656 µM (active)
CCOc1cccc(-n2cc(C(=O)N3CCN(c4cc(C(=O)O)c5ccccc5c4)CC3)nc2-c2ccc(C)cc2)c1,AC50,[4],26.1 µM (active)
same,AC50,[6],7.6 µM (active)
same,AC50,[7],9.02 µM (active)
same,AC50,[1],6.65 µM (active)
CC(C)c1cccc(C(C)C)c1N1C(=O)c2ccc(O)cc2C1=O,outcome,[10],inactive
same,AC50,[1],7.4 µM (active)
C=CCCCCCCCCC(=O)O,outcome,[10],inactive
CCOC(=O)c1ccc(C2CCC(NC[C@H](O)COc3ccc(O)c(NS(C)(=O)=O)c3)CC2)cc1 (some centres not stated),AC50,[3],4.31 µM (active)
same,AC50,[4],11.9 µM (active)
same,AC50,[5],3.42 µM (active)
same,AC50,[6],5.98 µM (active)
CCC(C)(C)C(=O)O[C@H]1C[C@@H](C)C=C2C=C[C@H](C)[C@H](CC[C@@H]3C[C@@H](O)CC(=O)O3)[C@H]21,outcome,[7],inactive
same,outcome,[1],inactive
CC/C(=C\C(=N/O)C(N)=O)C(C)[N+](=O)[O-] (configuration not stated),outcome,[6],inactive
COCCOc1cc2cc(C(=O)NC3CCN(C(C)C)CC3)n(CC(=O)Nc3ccc(Cl)cn3)c2cn1,outcome,[4],inactive
same,outcome,[5],inactive
same,outcome,[6],inactive
Cc1[nH]cnc1C[C@H]1CCc2c(C)c3ccccc3n2C1=O,outcome,[4],inactive
same,AC50,[5],11.9 µM (active)
same,outcome,[6],inactive
CCc1cc(SCc2sc(-c3ccc(C(F)(F)F)cc3)nc2CN2CCN(c3ccc(OC)cc3)CC2)ccc1OCC(=O)O,AC50,[4],35.7 µM (active)
same,AC50,[5],9.13 µM (active)
same,AC50,[7],7.88 µM (active)
On1ccccc1=S,AC50,[6],8.14 µM (active)
same,AC50,[8],4.73 µM (active)
O=C(O)c1cccc(N(Cc2cccnc2)c2ccc(OC(F)F)c(OC(F)F)c2)c1,outcome,[6],inactive
O=C(O)c1cc(N=Nc2ccc(S(=O)(=O)Nc3ccccn3)cc2)ccc1O,AC50,[1],9.98 µM (active)
